Assay outcomes as filed in PubChem.
IL1B secr inh: qHTS for Inhibitors of Inflammasome Signaling: IL-1-beta AlphaLISA Primary Screen. THP-1 LPS/ATP IL-1B secretion, AlphaLISA, 16 h; active compounds read low. activity change, % at 57.5 µM. hit rate 4.7% among 360,000. AID 743279, 2014; in the data active = activity change below about -50%; inconclusive = mostly about -30% to -49%
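Secreted IL-1B measured by AlphaLISA bead assay after 16 h compound exposure of THP-1 cells; compounds (final up to 57.5 uM) added 1 h before LPS (250 ng/mL) and ATP (1.25 mM) stimulation; lower signal means less secretion.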
DT40 TDP1 no CPT: qHTS for Inhibitors of human tyrosyl-DNA phosphodiesterase 1 (TDP1): qHTS in cells in absence of CPT; DT40 Tdp1-/- hTDP1 cells, no CPT, ATP luminescence, 48 h; Potency, µM (doses to about 46.2 µM), without a hit: at the top dose activity change, negative = growth inhibition, most hits filed as inhibitors; hit rate 15% among 420,000; note: potency is the fitted concentration of half-maximal effect; nearly all actives have a fitted effect of over 55% in size
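Cells were dispensed at 400 per well, compounds added by pin tool, plates incubated ≥48 hr at 37 °C, then CellTiter-Glo added for 30 min at room temperature before luminescence reading. Line: DT40 Tdp1-/- complemented with hTDP1; camptothecin omitted.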
DT40 TDP1 CPT: qHTS for Inhibitors of human tyrosyl-DNA phosphodiesterase 1 (TDP1): qHTS in cells in presence of CPT; chicken DT40 Tdp1-/-;hTDP1 cells + 20 nM CPT, ATP luminescence, 48 h; Potency, µM (titrated, usually from 46.2 µM), for inactives: top-dose activity change, negative = growth inhibition, most hits filed as inhibitors; hit rate 12% among 420,000; AID 686979, 2013; note: potency is the fitted concentration of half-maximal effect; nearly all actives have a fitted effect of over 55% in size
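Cell growth measured by CellTiter-Glo luminescence after a minimum 48 h, 37 C compound exposure with 20 nM CPT in Tdp1-knockout DT40 cells stably expressing hTDP1, seeded 400/well; qHTS titration format.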
Six1-Eya2 blk: qHTS Assay for Inhibitors of the Six1/Eya2 Interaction | activity change, % (concentration not given with the values) | AID 651725, 2012 | AlphaScreen GST-Six1/His-Eya2 binding, biochemical; active compounds read low | Homeobox protein SIX1 (Homo sapiens) + Protein phosphatase EYA2 (Homo sapiens), … | hit rate 0.56% among 360,000; in the data active = activity change below about -65%; inconclusive = mostly about -30% to -63%
Target sequence (O00167 whole entry, looked up): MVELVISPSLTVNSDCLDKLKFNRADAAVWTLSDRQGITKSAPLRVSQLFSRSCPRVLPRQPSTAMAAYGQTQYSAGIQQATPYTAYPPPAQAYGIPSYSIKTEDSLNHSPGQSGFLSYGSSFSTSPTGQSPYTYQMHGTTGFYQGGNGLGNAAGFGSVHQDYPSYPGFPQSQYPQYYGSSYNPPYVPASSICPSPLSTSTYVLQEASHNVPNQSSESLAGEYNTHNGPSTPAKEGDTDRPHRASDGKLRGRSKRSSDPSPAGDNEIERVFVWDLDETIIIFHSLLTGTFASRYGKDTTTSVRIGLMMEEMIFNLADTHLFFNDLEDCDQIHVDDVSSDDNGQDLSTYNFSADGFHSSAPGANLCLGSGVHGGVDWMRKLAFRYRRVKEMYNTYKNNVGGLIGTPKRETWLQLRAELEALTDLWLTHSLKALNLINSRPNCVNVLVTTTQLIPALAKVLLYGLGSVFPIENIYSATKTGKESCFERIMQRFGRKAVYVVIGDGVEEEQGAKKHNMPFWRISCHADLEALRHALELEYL
Target sequence (Q15475 whole entry, looked up): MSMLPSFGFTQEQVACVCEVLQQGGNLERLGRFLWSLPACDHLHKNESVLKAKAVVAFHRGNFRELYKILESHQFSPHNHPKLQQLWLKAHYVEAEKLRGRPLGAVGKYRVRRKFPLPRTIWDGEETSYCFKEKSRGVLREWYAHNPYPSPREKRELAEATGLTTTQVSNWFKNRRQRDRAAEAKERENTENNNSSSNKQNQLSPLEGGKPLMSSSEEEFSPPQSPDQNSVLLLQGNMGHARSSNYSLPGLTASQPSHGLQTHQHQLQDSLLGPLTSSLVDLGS
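AlphaScreen luminescence read after one hour at 37 °C in darkness. Pin-transferred compounds met GST-Six1 and His-Eya2 protein (5X stock 250 nM/500 nM) plus glutathione donor and Ni-chelate acceptor beads (5X, 50 ug/mL).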
CtBP-E1A inh: qHTS Assay for Inhibitors of the CtBP/E1A Interaction; CtBP / adenovirus E1A interaction (AlphaScreen); AlphaScreen GST-E1A/His-CtBP binding, 1536-well; active compounds read low; activity change, % (no concentration beside the values); hit rate 0.49% among 340,000; in the data active = activity change below about -65%; inconclusive = mostly about -30% to -63%
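In 5 uL wells, 23 nL compound meets equimolar GST-E1A and His-CtBP (5X stock 125 nM each) for 2 h, 37 °C. Beads (5X, 50 ug/mL) then 1 h, 37 °C, dark.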
TDP1 inh: qHTS Assay for Inhibitors of Tyrosyl-DNA Phosphodiesterase (TDP1); Tyrosyl-DNA phosphodiesterase 1 (Homo sapiens), Q9NUW8; recombinant TDP1, AlphaScreen DNA substrate cleavage; Potency, µM (titrated, usually from 130 µM), inactives show at the top dose activity change, negative = inhibition, actives largely listed as inhibitors; hit rate 0.28% among 350,000; AID 485290, 2010; note: potency is the fitted concentration of half-maximal effect; nearly all actives have a fitted effect of over 40% in size
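E. coli-derived human Tdp1, 1 nM final. Cpd preinc 15 min RT; substrate 15 nM final, 5 min RT; AS bead mix 10 ug/ml final, 10 min RT. Signal loss = tyrosine-FITC cleavage. No-enzyme wells = max signal.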
* hit, by the source's call; ? = inconclusive; · = no result shown; ! = not confirmed by another sample; [ ] = another dose, or the depositor's remark. A selection: hits, their analogues and other compounds. The true share with any hit is near 18%. Unless noted, calls come from the whole dose curve; as a rule, active = well fitted curve in the direction sought with a large enough effect; inconclusive = small, poorly fitted or top-dose-only effect, or another doubt; inactive = no such curve, though single readings can be large; an effect the other way counts as inactive or inconclusive. % is set by controls: 0 for no effect and ±100 for the full control effect.

SMILES | IL1B secr inh | DT40 TDP1 no CPT | DT40 TDP1 CPT | Six1-Eya2 blk | CtBP-E1A inh | TDP1 inh
Cc1cccc(-c2cnc(C(O)Cc3ccccc3)[nH]2)c1 (stereo not given) | 4.4 | ? | 16.4µM* | -6.2 | -5.9 | ·
Cc1c(Cl)cccc1NC(=O)COCc1cc(-c2ccc3c(c2)OCO3)on1 | · | ? | ? | · | · | 3.7%
COc1ccccc1C1c2ccc3ccccc3c2Oc2ncn(CCCO)c(=N)c21 (stereo not given) | -96.8* | 23.1µM* | 23.1µM* | -1.2 | -3.3 | ·
CCc1noc(C)c1C(=O)NCCc1ccccc1 | 5.1 | -11.6% | 17.0% | 6.0 | 3.6 | -14.7%[0.505 µM]
O=C(N/N=C/c1cn(-c2ccccc2)nc1-c1cc2ccccc2o1)c1ccccc1Br | 0.7 | 14.6µM* | 4.61µM* | -26.3 | -0.3 | 0.0%
C#CCOCCOCCOCCNc1nc(N2CCN(C(=O)[C@H]([C@@H](C)CC)n3cc([C@@H](N)CC(C)C)nn3)CC2)nc(N2CCN(C(=O)[C@H](Cc3cc4ccccc4[nH]3)n3cc([C@@H](N)C(C)CC)nn3)CC2)n1 (stereo not given in full) | · | · | · | · | · | 3.5%
CCOC(=O)c1cc(-c2ccc(OC)cc2)n(CCC(=O)NC2CCC(C)CC2)c1C (stereo not given) | · | 23.1µM* | 16.4µM* | · | · | 4.7%
Cc1ccc(S(=O)(=O)N(CCC#N)C2CCCCC2)c2nsnc12 | 0.0 | 18.4µM* | 16.4µM* | 10.8 | 0.0 | 0.0%
Cc1ccc(NC(=O)CN2CCCC2)cc1Br | -9.7 | 3.7% | -2.0% | 4.9 | -2.6 | ·
FC(F)(F)c1cccc(-c2nc3nc(Cl)c(Cl)nc3[nH]2)c1 | -17.9 | 2.06µM* | 7.31µM* | 3.8 | · | ·
CCOc1ccc(NC(=O)CN(C)C(=O)CCN2C(=O)C3CC=CCC3C2=O)cc1OCC (stereo not given) | -15.0 | 8.3% | -19.9% | -4.7 | -7.6 | 0.6%
O=c1c2c(O)cc(O)cc2oc2c(O)ccc(O[C@H]3O[C@@H](CO)[C@H](O)[C@@H](O)[C@@H]3O)c12 | 23.0 | -1.4% | -20.2% | -7.8 | -3.1 | -9.7%
Cc1ccc(-n2c(SCC(=O)Nc3cc(S(=O)(=O)N4CCOCC4)ccc3Cl)nc3ccccc3c2=O)cc1 | 7.1 | -5.6% | -25.0% | 15.2 | 6.2 | 1.8%
C#CCOCCOCCOCCNc1nc(N2CCN(C(=O)[C@H]([C@@H](C)CC)n3cc([C@@H](N)Cc4ccc(O)cc4)nn3)CC2)nc(N2CCN(C(=O)[C@H](Cc3cc4ccccc4[nH]3)n3cc([C@@H](N)CC(C)C)nn3)CC2)n1 | -16.7 | ? | 23.1µM* | -14.7 | -24.6 | 5.0%
O=C(CCCN1CCC(O)(c2ccc(Cl)cc2)CC1)c1ccc(F)cc1 | -68.0* | 16.4µM*! | 26.6µM*! | -1.9 | 0.8 | 2.7%
Cn1c(=O)c2c(nc(SCC(=O)Nc3ccccc3F)n2Cc2ccc(Cl)cc2)n(C)c1=O | · | · | · | · | · | 7.1%
CC(C)(C)c1ccc(CC(=O)N2CCC2(C)C(=O)NS(=O)(=O)c2cccc(C#N)c2)cc1 (stereo not given) | -11.1 | -6.0% | 21.0% | 15.4 | 0.0 | ·
CC(C)Oc1ccc(NC(=O)C2CCCNC2=O)cc1 (stereo not given) | 4.4 | 1.1% | -12.7% | -1.1 | -21.3 | -2.0%
Fc1ccccc1-c1nc(N2CCN(c3cccc(Cl)c3)CC2)c2ccccc2n1 | · | 23.1µM* | 13µM* | · | · | -4.0%[12.3 µM]
C[C@@H]1CN([C@@H](C)CO)C(=O)c2cc(NS(=O)(=O)c3ccc(F)cc3)ccc2O[C@@H](C)CCCCO[C@H]1CN(C)C(=O)NC1CCCCC1 | -11.9 | ? | 23.1µM* | 3.0 | -3.4 | ·
COc1ccc(C2c3ccc(O)cc3Oc3ncn(CCN4CCOCC4)c(=N)c32)cc1 (stereo not given) | ? | -21.3% | ? | -7.8 | -2.0 | ·
Cc1ccc(S(=O)(=O)Nc2cccc(C(=O)NCC(c3ccco3)N(C)C)c2)cc1F (stereo not given) | -8.3 | 20.6µM* | ? | -3.2 | 3.3 | -4.9%
COc1ccc(-c2cc(C(=O)NC3CCCCC3)no2)cc1OC | 3.2 | 14.4% | 14.8% | -0.9 | 1.8 | -7.2%
O=C(CNC(=O)C1CCCCC1)OCn1nnc2ccccc2c1=O | 6.2 | -6.2% | -28.3% | 0.0 | 2.3 | 0.0%
